Fewer than 10 of roughly 21,000 compounds showed an effect of 50% or more. Only a sample is shown. Entries with a potency or affinity are not part of this list.
These compounds were tested on Acinetobacter baumannii. Conditions: Concentration 300 ug.mL-1; ASSAY_TEST Inhibition of Bacterial Growth; detection method Absorption (OD600); MEDIA CAMHB; plate type 384well; NBS; CORNING #3640; time 18 hr.
`CCC(=O)NCCc1noc(COC)n1` showed an Inhibition of 8.83%.
In the case of `CCOc1cccc(C(C)NC(=O)CNC(C)=O)c1` (stereo not given), the Inhibition is reported as 8.25%.
Compound `CCC(=O)N1CCN(C(=O)CC2CCCCC2)CC1` has an Inhibition of 6.05%.
`CC1Cc2ccccc2N1CCN` (stereo not given) showed an Inhibition of 14.26%.
In the case of `O=C1Nc2ccccc2C1C1CCNCC1` (stereo not given), the Inhibition is reported as 10.09%.
For `Cc1cc(C)cc(OCC(=O)N2CCN[C@H](C)C2)c1`, the Inhibition was 8.4%.
`CC1=C(c2ccco2)CN(CC(N)=O)CC1` gave an Inhibition of 3.95%.
`O=C(Nc1cncc(Br)c1Cl)N1CCC(O)C1` (stereo not given) showed an Inhibition of -0.64%.
With `NCc1cccc(N2CC=CC2)c1` the Inhibition was 6.5%.
`O=C(CCN1CCOCC1)Nc1cccc(Cl)c1` gave an Inhibition of 5.94%.
Work on `O=C(Cn1ccnc1)Nc1ccc(OC(F)F)cc1` yielded an Inhibition of 8%.
`CNC(=O)CSc1nnc(C2CC2)n1C` gave an Inhibition of 5.97%.
With `CC(=O)c1c(C)[nH]c(C(=O)OCC(=O)N(C)C)c1C` the Inhibition was 5.39%.
`NCc1ccc(-c2ccccc2)o1` was tested, and the Inhibition was 16.01%.
In the case of `CC(C)CCNC(=O)Nc1c[nH]c(=O)[nH]c1=O`, the Inhibition is reported as 6.3%.
`CCCNC(=O)Cn1ccnc1SC` showed an Inhibition of 10.93%.
With `CNC(=O)c1cccc(CN)n1` the Inhibition was 9.63%.
Compound `CN(C)[C@H]1CN(C(=O)c2ccncc2)C[C@@H]1C1CC1` has an Inhibition of 10.19%.
In the case of `CCn1cnnc1CC1CCCNC1` (stereo not given), the Inhibition is reported as 9.33%.
With `Cc1ccc(OC2CCN(C(=O)[C@@H](C)N)CC2)cc1` the Inhibition was 3.78%.
`CN[C@@H](C)C(=O)N1CC(Oc2ccccc2OC)C1` gave an Inhibition of -2.39%.
In the case of `CC(C)NC(=O)C(C)N` (stereo not given), the Inhibition is reported as 9.53%.
Work on `NC(c1ccc(Cl)cc1)c1ncon1` (stereo not given) yielded an Inhibition of 6.75%.
Compound `O=C(Cn1ccc(=O)[nH]c1=O)NCc1cccnc1` has an Inhibition of 6.41%.
For `CCOc1cc(C)ccc1CN`, the Inhibition was 7.86%.
In the case of `c1ncn(-c2ccc(NCC3CCOCC3)cc2)n1`, the Inhibition is reported as 5.37%.
`Cc1nn(C)c2nc(NCCC(=O)N3CCCC3)sc12` was tested, and the Inhibition was 3.37%.
`CNC(=O)[C@H]1CC[C@H](CNC(=O)c2cn[nH]c2)CC1` gave an Inhibition of 6.17%.
`CC(C)C(=O)N1CCC(N)C1` (stereo not given) was tested, and the Inhibition was 3.38%.
Work on `Cc1nc(CN(C)C(=O)NCc2ccccc2)no1` yielded an Inhibition of 6.9%.
`CC(C)(C)OC(=O)N1CC(O)C1` showed an Inhibition of 5.37%.
`COC(=O)c1ccc(NC(=O)N2CCOC(C)C2)cc1` (stereo not given) gave an Inhibition of 6.27%.
In the case of `CSc1ccc(OCCN(C)CC(N)=O)cc1`, the Inhibition is reported as 7.33%.
`CCOC(=O)c1csc(CNC(=O)c2ccc(C)o2)n1` gave an Inhibition of 0.25%.
For `CN(CCN1CCCC1=O)C(=O)c1ccc(Br)cc1O`, the Inhibition was 1.38%.
`CN[C@@H](CC(C)C)C(=O)NCCCc1csc(N)n1` showed an Inhibition of -8.08%.
`COCC(=O)N1CCN(Cc2csc(C)n2)CC1` gave an Inhibition of 2.61%.
Compound `CCC(NC(=O)C1CC1)(C(N)=O)C(C)C` (stereo not given) has an Inhibition of 2.37%.
`Cc1cccc(NC(=O)C2COCCO2)c1` (stereo not given) showed an Inhibition of 1.93%.
In the case of `CC(=O)N1CCCC(C(=O)NCCc2nnc(C)s2)C1` (stereo not given), the Inhibition is reported as 6.35%.
Compound `O=C(OCCC1CCCO1)c1ccncc1` (stereo not given) has an Inhibition of -0.58%.
Compound `O=C(CCC(F)(F)F)N[C@H]1CCCNC1` has an Inhibition of 10.33%.
In the case of `CC(=O)N(C)CC(=O)Nc1ccccc1N1CCCC1`, the Inhibition is reported as 8.57%.
With `CN(C)c1nccc(N(C)CCn2cccn2)n1` the Inhibition was 7.7%.
`CCN(C(=O)c1ccc(-c2ccco2)[nH]c1=O)C1CC1` gave an Inhibition of 3.27%.
`COCC(=O)Nc1ccc(OCc2ccccn2)cc1` gave an Inhibition of 4.72%.
In the case of `COc1ccc(OCCN2CCNCC2)cc1`, the Inhibition is reported as 8.28%.
Work on `CC(=O)NC(C(=O)N1CCSCC1)C(C)C` (stereo not given) yielded an Inhibition of 3.97%.
In the case of `CC(C)Oc1ncc(C(=O)N2CCC(O)CC2)cc1Cl`, the Inhibition is reported as 1.14%.
For `C[C@H](N)c1cccc(OCCN(C)C)c1`, the Inhibition was 5.56%.
For `C[C@@H]1CN(CCC(=O)NC2CCCC2)CC[C@]1(C)O`, the Inhibition was 3.95%.
`O=S(=O)(CCN1CCN(c2nccs2)CC1)C(F)(F)F` showed an Inhibition of 11.95%.
For `CS(=O)(=O)C[C@H]1CCCN1`, the Inhibition was 4.73%.
Compound `CN(C(=O)c1ccc2c(c1)NC(=O)CS2)C1CCCC1` has an Inhibition of 10.76%.
`CN(C(=O)CCn1cccn1)C1CCS(=O)(=O)C1` (stereo not given) gave an Inhibition of 0.97%.
In the case of `NCCNS(=O)(=O)c1ccc(F)cc1C(F)(F)F`, the Inhibition is reported as 9.19%.
`CCn1cc(Br)c(C(C)=O)n1` showed an Inhibition of 15.72%.
`CCc1nccn1CCNC(=O)Cc1nonc1C` gave an Inhibition of 6.19%.
`O=C(Nc1ncccc1O)c1cnns1` was tested, and the Inhibition was 5.13%.
`CN(C)CC[C@H](O)c1cccs1` was tested, and the Inhibition was 11.43%.
For `Cc1occc1C(=O)N1CCC(NC(=O)C2CC2)CC1`, the Inhibition was 4.82%.
Compound `CC(=O)c1cccc(COC(=O)c2cccnc2)c1` has an Inhibition of 12%.
`CC(C)c1noc(CN(C)C(=O)C2=NNC(=O)CC2)n1` was tested, and the Inhibition was -1.48%.
For `CSCC(=O)N1CCN(S(=O)(=O)N2CCOCC2)CC1`, the Inhibition was -0.38%.
`CCSc1nccc(N)n1` was tested, and the Inhibition was 18.01%.
Compound `CS(=O)(=O)NCCc1nc2c(s1)CCCC2` has an Inhibition of 6.5%.
With `CNC(=O)c1cccc(NCc2cccnc2)n1` the Inhibition was 1.67%.
Compound `CCN(C(=O)C(C)O)C1CCCCC1` (stereo not given) has an Inhibition of 7.15%.
Work on `CN(Cc1ccc(Oc2ccccc2)cc1)C(=O)CN` yielded an Inhibition of 13.35%.
For `Cn1cc(S(=O)(=O)NCc2ccco2)cn1`, the Inhibition was -0.88%.
Work on `O=C1CCCc2sccc2N1` yielded an Inhibition of 14.86%.
`CCCS(=O)(=O)N1C[C@@H](CN(C)CCO)[C@@H](CO)C1` was tested, and the Inhibition was 1.24%.
`CNC(=O)c1ccc(CNC(=O)c2ccoc2C)cc1` was tested, and the Inhibition was 5.87%.
In the case of `COc1ccc(NC2CC(=O)N(C)C2=O)cc1OC` (stereo not given), the Inhibition is reported as 5.58%.
For `CCN1CCCC1CNC(=O)c1csc(NC(C)=O)n1` (stereo not given), the Inhibition was -0.07%.
`NCC(=O)NCCN1CCCCC1` showed an Inhibition of 9.69%.
`CCn1nnnc1NCc1sccc1C` gave an Inhibition of 11.07%.
For `CCOc1ncccc1C(=O)OC(C)C(=O)NC1CC1` (stereo not given), the Inhibition was 0.66%.
`O=C(Nc1cccc(Cl)c1Cl)C1CCS(=O)(=O)C1` (stereo not given) gave an Inhibition of -2.85%.
In the case of `CC(=O)c1cc[nH]c(=O)c1`, the Inhibition is reported as 3.77%.
`O=C(CNC1CC1)NC[C@H]1CCc2ccccc2O1` showed an Inhibition of 0.42%.
`Cc1ccc(CN(C)CC(=O)NCCC#N)o1` gave an Inhibition of 4.14%.
`COc1ccc(CC(=O)NCC(C)C)c(OC)c1` showed an Inhibition of 9.02%.
`CCCn1nnnc1CSCc1ccccn1` showed an Inhibition of 1.73%.
`CCCOc1ccc2c(c1)CCN(C(=O)C(C)N)C2` (stereo not given) gave an Inhibition of 14.38%.

Source: ChEMBL document CHEMBL4513160, “CO-ADD screening of MMV (CH) - Small Polar Library”
